Drawing on PubChem BioAssay (NCATS), this text covers outcome and Potency for eleven molecules.

Inconclusive results are not listed. The source made the active and inactive calls. Calls follow the shape of the dose curve; as a rule, active = well fitted curve in the direction sought with a large enough effect; inconclusive = small, poorly fitted or top-dose-only effect, or another doubt; inactive = no such curve, though single readings can be large; an effect the other way counts as inactive or inconclusive.

A short description of experiment [1]: qHTS assay for measurement of the activity of small molecule inhibitors on Zika virus induced Caspase-3 activity in human astrocytoma cells (AID 1224859). In a few lines: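 Percent inhibition of virus-induced caspase-3/7 signal is calculated against uninfected and ZIKV-infected control cells. Cells are SNB-19, infected at 2 FFU/cell for 6 h after 1 h compound exposure.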
For orientation: qHTS replaces the single test concentration by a dilution series.

Experiment [2] is described as follows: qHTS assay to identify small molecule inhibitors of chordoma cells - UCH-1 (AID 1259355). Also: nearly all actives have a fitted effect of over 55% in size. An outline of the steps:
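800 cells/well, overnight attach; compounds pinned at 15 concs, then auranofin/camptothecin/doxorubicin/rubitecan/topotecan combo added; 48hr 37 C, 5% CO2; CellTiter-Glo, 30min RT, luminescence.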

The nature of experiment [3]: qHTS assay to identify small molecule inhibitors of chordoma cells - UCH-2 (AID 1259356). Also: series mostly up to about 46 µM.
Experiment [4] in a line: NS1 protein of Zika virus - qHTS assay to identify small molecule inhibitors in human HEK 293 cells (AID 1347053). Also: series mostly up to about 46 µM; nearly all actives have a fitted effect of over 55% in size. An outline of the steps:
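Read-out is a two-antibody TR-FRET for ZIKV NS1, normalized between uninfected cells and infected cells. Compound added 1 h before MR766 infection at MOI 0.5; human HEK 293 cells incubated 24 h, 37 C.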

Experiment [5] can be described thus: qHTS of pediatric cancer cell lines to identify multiple opportunities for drug repurposing: Primary screen for TC32 cells (AID 1347089). Also: nearly all actives have a fitted effect of over 60% in size. In a few lines: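 Luminescent CellTiter-Glo read-out of metabolically active TC32 cells after 48 h compound exposure. Primary: MIPE 11-point, 0.78 nM–46 µM; NPC 8-point, 0.59 nM–46 µM. Confirmatory: 11-point dilutions.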
Experiment [6] can be described thus: qHTS of pediatric cancer cell lines to identify multiple opportunities for drug repurposing: Primary screen for DAOY cells (AID 1347090). Also: series mostly up to about 46 µM; nearly all actives have a fitted effect of over 55% in size. In a few lines:
(§1)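 Cell viability, CellTiter-Glo luminescence; 500-1,000 cells/well, 8- or 11-point titration, 48 h compound exposure at 37 degrees C, 5% CO2. Controls: DMSO neutral, bortezomib 2.3 µM final as positive.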

Experiment [7] in a line: qHTS of pediatric cancer cell lines to identify multiple opportunities for drug repurposing: Primary screen for SJ-GBM2 cells (AID 1347091). Also: potency is read from the fitted curve at half-maximal effect. An outline of the steps: as §1
Experiment [8] in a line: qHTS of pediatric cancer cell lines to identify multiple opportunities for drug repurposing: Primary screen for A673 cells (AID 1347092). Also: nearly all actives have a fitted effect of over 45% in size. In a few lines: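 A673 cells (500-1,000 cells/well in growth media) were pre-incubated 5 h at 37 degrees C, then exposed to compounds for 48 h. Viability was read as CellTiter-Glo luminescence; concentration-response curves came directly from the primary screen.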

Experiment [9] in a line: qHTS of pediatric cancer cell lines to identify multiple opportunities for drug repurposing: Primary screen for SK-N-MC cells (AID 1347093). Also: potency is read from the fitted curve at half-maximal effect. In a few lines: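 Metabolically active cells were quantified by ATP-dependent luminescence (CellTiter-Glo, 15 min at room temperature) following 48 h treatment. Cells had been plated at 500-1,000 per well and settled for 5 h beforehand.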

Experiment [10] is described as follows: qHTS of pediatric cancer cell lines to identify multiple opportunities for drug repurposing: Primary screen for BT-37 cells (AID 1347094). Also: potency is read from the fitted curve at half-maximal effect. An outline of the steps: (§2)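 Phenotypic viability qHTS, 48 h compound exposure, CellTiter-Glo luminescence read-out; multi-concentration dosing so that potency and efficacy derive directly from the primary screen's curves.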

Experiment [11] can be described thus: qHTS of pediatric cancer cell lines to identify multiple opportunities for drug repurposing: Primary screen for NB-EBc1 cells (AID 1347095). Also: potency is read from the fitted curve at half-maximal effect. An outline of the steps: as §2
Experiment [12] in a line: P-glycoprotein substrates identified in KB-8-5-11 adenocarcinoma cell line, qHTS therapeutic library screen (AID 1346987). Also: series mostly up to about 44 µM; nearly all actives have a fitted effect of over 65% in size. An outline of the steps:
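Compounds are pinned in dose-response onto KB-8-5-11 cells (500 cells/well, colchicine-free medium) and left 72 h at 37 degree C. CellTiter-Glo luminescence then yields AC50 values.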

With `NC(=O)C1(N2CCCCC2)CCN(CCCC(=O)c2ccc(F)cc2)CC1`, the molecule was called inactive in experiment [1]. Also, the Potency result in experiment [2], in [3], in experiment [4], in [5], in experiment [6] and in experiment [7] was “inactive” each time. Besides, the Potency result in [8], in experiment [9], in [10] and in experiment [11] was “inactive” throughout.

For `CC(C)[C@@H]1CC[C@@H](C)CC1=O`, in experiment [1], the result was inactive. For the same molecule, the Potency entry in [2], in experiment [3], in experiment [12], in experiment [4], in [5] and in [6] was “inactive” in each case. The Potency entry in [7] and in [11] was “inactive” throughout.

On to `CCCCCCCCCCCCCC[N+](C)(C)Cc1ccccc1`, for which, in [1], the result was inactive. For the same molecule, the Potency result in experiment [2], in experiment [3] and in experiment [12] was “inactive” in each case. In addition, the Potency in [7] was 21.1 µM (active); in experiment [10] it was 24.6 µM (active).

As to `COc1ccc(C(=O)c2ccccc2O)c(O)c1`, in [1], the molecule was classed as inactive. For the same molecule, the Potency result in experiment [2], in experiment [3], in experiment [4], in experiment [5], in experiment [6] and in experiment [7] was “inactive” each time. Further, the Potency result in experiment [8], in experiment [9], in [10] and in experiment [11] was “inactive” in each case.

In the case of `CCCCCCCCCCC[C@@H](C[C@@H]1OC(=O)[C@H]1CCCCCC)OC(=O)[C@H](CC(C)C)NC=O`, the outcome in experiment [1] was inactive. Further, the Potency entry in experiment [2], in experiment [3], in experiment [12], in experiment [4], in experiment [5] and in experiment [6] was “inactive” each time. For the same molecule, the Potency result in [10] was “inactive”.

As for `CCCCOC(=O)CC(CC(=O)OCCCC)(OC(C)=O)C(=O)OCCCC`, in experiment [1], the call was inactive. The Potency entry in experiment [2], in experiment [3], in experiment [4], in [5], in experiment [6] and in experiment [7] was “inactive” each time. In addition, the Potency result in experiment [8], in experiment [9], in [10] and in experiment [11] was “inactive” in each case.

As to `O=C(NCCc1c[nH]c2ccccc12)c1cccnc1`, the outcome in [1] was inactive. In addition, the Potency result in experiment [2], in [3], in [12], in experiment [5], in [6] and in experiment [7] was “inactive” in each case. In addition, the Potency entry in [8], in experiment [9], in experiment [10] and in [11] was “inactive” in each case.

For the molecule `O=C(CCCN1CC=C(n2c(=O)[nH]c3ccccc32)CC1)c1ccc(F)cc1`, in experiment [1], the molecule was classed as inactive. Moreover, the Potency entry in experiment [2], in [3], in experiment [12], in [4], in experiment [6] and in experiment [7] was “inactive” each time. Also, the Potency entry in experiment [11] was “inactive”.

In the case of `NC(=O)n1c(O)c(C(=O)c2cccs2)c2cc(Cl)ccc21`, the result in experiment [1] was inactive. Also, the Potency result in experiment [2], in experiment [3], in [12], in experiment [4] and in experiment [5] was “inactive” each time. In addition, the Potency in experiment [7] is 15 µM (active); in [9] it was 26.6 µM (active); in experiment [11], 16.8 µM (active).

As for `CN1CCC[C@@H]1CCO[C@](C)(c1ccccc1)c1ccc(Cl)cc1`, the molecule was classed as inactive in experiment [1]. Further, the Potency result in experiment [2], in [3], in [12], in experiment [4] and in experiment [5] was “inactive” in each case. In addition, the Potency in experiment [7] was 21.1 µM (active); in [9], 29.9 µM (active).

For `CC(C)[N+](C)(C)CC(O)COc1cccc2ccccc12` (configuration not stated), in experiment [1], the outcome was inactive. In addition, the Potency result in experiment [2], in experiment [3], in experiment [12], in experiment [4], in experiment [5] and in experiment [6] was “inactive” each time. Moreover, the Potency entry in [7], in [10] and in [11] was “inactive” in each case.
